High-throughput results: PubChem BioAssay, National Center for Advancing Translational Sciences (NCATS)
Compounds with a hit are over-represented: about 6.1% of the library has one in this group of screens.
D1 potentiator = potentiators of human D1 dopamine receptor; HEK293 TREx D1 cells, calcium flux, dopamine EC20 potentiation; potentiation, % at 10 µM; 0.036% of 360,000 active; AID 504651; in the data active means potentiation above about 30%
D1 ag = activates the human D1 dopamine receptor. P21728. HEK293 T-REx D1 cells, calcium flux, agonist mode. activation, % at 2 µM. 1% of 360,000 active. AID 504660; in the data active means activation above about 30%
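Tetracycline-induced HEK293 TREx D1 cells, force-coupled to calcium signalling, were dye-loaded with a no-wash calcium kit. Compound was pin-added after a 10 s baseline. Fluorescence was read kinetically at 1 cycle/s for 180 s, with calcium rises flagged as agonism.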
D1 antag = antagonists of human D1 dopamine receptor; activity change, negative = inhibition, % at 10 µM; 3.2% of 360,000 active; P21728; HEK293 TREx D1 cells, calcium flux, dopamine EC80; active compounds read low; in the data active means activity change below about -30%
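Tetracycline-induced HEK293 T-REx cells with force-coupled D1 receptor were loaded with a no-wash calcium dye. Compound was added after a 10 s baseline and read kinetically for 180 s; EC80 dopamine was then added and calcium flux followed another 180 s.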
DRD3 antagonist = blocks the human D3 dopamine receptor | max response, negative = inhibition, % | D3R cells, DiscoveRx beta-arrestin luminescence, antagonist mode; active compounds read low | P35462 | 2.5% of 360,000 active; in the data active means max response below about -50%; inconclusive means no clear call, values can overlap the other calls
Target sequence (P35462 whole entry, looked up): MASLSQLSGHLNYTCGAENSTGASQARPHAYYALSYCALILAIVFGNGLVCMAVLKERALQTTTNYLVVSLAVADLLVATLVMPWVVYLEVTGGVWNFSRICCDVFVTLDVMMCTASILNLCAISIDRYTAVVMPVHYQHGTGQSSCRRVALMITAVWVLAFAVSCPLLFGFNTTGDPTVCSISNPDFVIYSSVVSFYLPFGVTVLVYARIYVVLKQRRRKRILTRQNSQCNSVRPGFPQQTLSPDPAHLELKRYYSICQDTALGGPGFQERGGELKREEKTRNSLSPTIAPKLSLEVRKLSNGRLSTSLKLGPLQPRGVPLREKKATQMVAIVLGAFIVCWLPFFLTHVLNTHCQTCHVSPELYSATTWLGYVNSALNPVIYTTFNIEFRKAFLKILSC
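Cells expressing the human receptor were seeded at 1500 cells/well, incubated overnight at 37 degrees C in 5% CO2, then exposed to library compounds with dopamine controls for 90 minutes at 37 degrees C before luminescent detection.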
D3 ag = D3 dopamine receptor (human) agonism; max activation, %; D3R DiscoveRx beta-arrestin cells, luminescence, 90 min; P35462; 0.58% of 410,000 active; in the data active means max activation above about 30%
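Cells at 1500/well, incubated overnight, then treated with pinned compounds (dopamine as control) for 90 min at 37 degrees C. DiscoveRx reagent added for 30 - 60 minutes at room temperature; luminescence read.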
ERG-DNA inh = inhibitors of human ERG Ets domain-DNA interaction; P11308; fluorescence polarization, His-ERG Ets domain / labelled DNA; Potency, µM (top dose mostly 76.9 µM), hits mostly inhibitors; 0.028% of 370,000 active; AID 624246; active means well fitted inhibition curve with a large enough effect in the polarisation, with a control signal flat; inconclusive means small, poorly fitted or top-dose-only effect, or effect the other way, or a change in a side signal; inactive means no such curve, though single readings can be large or run the other way; the % refers to the polarisation;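 further: polarization taken with two DNA probes labelled with fluorescein and Texas red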
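His-tagged ERG Ets domain (1 uM in the protein solution; 300mM KCl, 50mM Tris-HCl, 1mM EDTA, 1mM DTT, pH 7.5) received compound, then a probe mix of 5 nM fluorescein-DNA and 100nM Texas-615-DNA. Fluorescence polarization was read for both dyes.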
Each line names hits and unclear results; the compound was inactive in the other large screens; ! = not active in a repeat.

C=CC(=O)N1C/C(=C/c2ccc(F)cc2)C(=O)/C(=C\c2ccc(F)cc2)C1	DRD3 antagonist -61 (no result: D1 potentiator, D1 ag, D1 antag, ERG-DNA inh)
CCN1CCN(C(=O)NC2CCCCC2)CC1	none
CCN(CC)C(=O)c1cc(S(=O)(=O)N2CCCCC2)c[nH]1	D1 antag -36
CCN(CC)CCn1c(NCc2ccc(OC)cc2)nc2ccccc21	DRD3 antagonist -67
CCCCn1c(SCC(=O)c2ccc(O)c(O)c2)nc2ccsc2c1=O	none
COC(=O)CSc1nc2cc(Cl)ccc2c(=O)n1C1CCCC1	none
CC(/C=C\c1cccnc1)=C/C(=O)O	D1 antag -62!
O=C1CN(C(=O)COc2ccc(Br)cc2F)c2ccccc2N1	D1 antag -33.9
Cc1nn(C)c2c1c(-c1ccccc1)cc(=O)n2Cc1ccc(F)cc1	D3 ag 31 (no result: DRD3 antagonist)
O=C1CSC(=S)N1/N=C/c1cc(Br)c(O)c(Br)c1	D1 ag 422.2
O=C(Nc1c(C(=O)N2CCC(N3CCCCC3)CC2)oc2ccccc12)c1c(F)cccc1F	D3 ag 51!
Cc1nc(NC(=O)c2ccccc2)sc1C1(C)CC(c2ccccc2F)=NO1 (stereo unspecified)	D1 antag -33
O=S(=O)(c1ccc(Br)s1)N1CCN(c2ncccn2)CC1	DRD3 antagonist -79.0
CN1CCc2c(sc(NC(=O)Cc3ccccc3)c2C(N)=O)C1	none
CC(C)c1nc2c(c(=O)c3ccccc3n2C)c(=O)n1CCc1ccccc1	D1 ag 92.9
COc1ccc(C(O)c2nc(-c3ccccc3C)cs2)cc1 (stereo unspecified)	DRD3 antagonist -95 (no result: D1 potentiator, D1 ag, D1 antag, ERG-DNA inh)
COc1ccc(CC(=O)NCC(c2cccs2)S(=O)(=O)c2ccc(F)c(C)c2)cc1 (stereo unspecified)	none (no result: DRD3 antagonist)
COc1ccc(NC(=O)CCc2c(C)nc3cc(-c4cccc(F)c4)nn3c2C)cc1Cl	none (no result: DRD3 antagonist)
Cc1ccc(C2CC(=O)NC(SCc3ccccc3)=C2C#N)o1 (stereo unspecified)	DRD3 antagonist -62
NS(=O)(=O)c1ccc(N2CCOCC2)c(C(=O)NCc2ccc3c(c2)OCO3)c1	none
CC1=C(C(=O)N2CCCCC2)C2(CCC(C)CC2)OC1=O (stereo unspecified)	none
COC1=C(OC)C(=O)C(Sc2ccc3ccccc3c2)=CC1=O	DRD3 antagonist -62.4 (no result: D1 potentiator, D1 ag, D1 antag)
CCCCNCCOCCSc1ccc(Cl)cc1	DRD3 antagonist -81
NC(=O)c1ccc(-n2nnnc2SCc2ccccc2)cc1	none
Cc1ccc(CN2C(=O)C(CC(C)C)Nc3ncnc(N4CCN(c5ccccc5)CC4)c32)cc1 (stereo unspecified)	DRD3 antagonist -55! (no result: D1 potentiator, D1 ag, D1 antag)
CCOC(=O)C1(C)CCN1C(=O)c1ccc(OC)c(C(F)(F)F)c1 (stereo unspecified)	none (no result: D1 potentiator, D1 ag, D1 antag, ERG-DNA inh)
C=CCN(CC=C)C(=O)c1ccc(OC2CCN(C(C)=O)CC2)c(OC)c1	D1 antag -42
O=C(CN1CCCCC1)Nc1ccc(S(=O)(=O)N2CCCCCC2)cc1	none
CCOc1ccc(-c2cc(C(=O)N3CCN(c4ccccn4)CC3)c3ccccc3n2)cc1	none
NCCOc1ccccc1Cc1ccccc1	D1 ag 62, D1 antag -55, DRD3 antagonist -64
Cc1oc2ccc(O)cc2c1C(=O)c1ccc([N+](=O)[O-])cc1	none
CC(C)CC1Nc2ncnc(N3CCN(c4ccccc4)CC3)c2N(Cc2ccc(Cl)cc2)C1=O (stereo unspecified)	none
Cc1cc(C)n(CC(=O)Nc2ccc(N3CCOCC3)c(Cl)c2)c(=O)c1C#N	none
COc1ccccc1NS(=O)(=O)c1cccc(NC(=O)Nc2ccccc2)c1	D1 antag -33
C#CCOCCOCCOCCNc1nc(N2CCN(C(=O)CCCCCCCCCCNC(=O)[C@H](CCCCN)n3cc(C[C@@H](C)CC)nn3)CC2)nc(N2CCN(C(=O)CCCCCCCCCCNC(=O)[C@@H]([C@H](C)O)n3cc(C)nn3)CC2)n1	DRD3 antagonist -59
O=C(NCc1ccccc1)C1C(=O)Nc2ccccc2C(=O)N1Cc1ccccc1 (stereo unspecified)	none (no result: D1 potentiator, D1 ag, D1 antag, ERG-DNA inh)
CCCOC(=O)c1ccc(NC(=O)c2cc(OC)c(OC)c(OC)c2Br)cc1	D1 antag -36.4
COc1ccc(C(=O)NC(NC(=S)Nc2ccc(S(N)(=O)=O)cc2)C(Cl)(Cl)Cl)cc1 (stereo unspecified)	DRD3 antagonist -75.3
CNC(=O)CCc1nc(-c2ccc(C(C)(C)C)cc2)no1	none
S=C(Nc1ccccc1)N1CCN(c2ccccn2)CC1	none
COc1cccc(-c2c(C(=O)N/N=C/c3ccoc3)nnn2-c2nonc2N)c1	D1 ag 77.2
O=C(Nc1ccc(S(=O)(=O)NC2=NCCCCC2)cc1)c1ccc(Cl)c([N+](=O)[O-])c1	none (no result: D1 potentiator, D1 ag, D1 antag)
CCOC(=O)c1[nH]c2ccc(OCC)cc2c1NC(=O)CN1CCCC(C)C1 (stereo unspecified)	D1 antag -36.4
CC(C)c1cc(C(=O)N/N=C/C=C/c2ccccc2)n[nH]1	none
CCOc1cccc(C(=O)Nc2ccc3[nH]ncc3c2)c1	D1 antag -32
CCC(CC)=N/N=C/c1c(O)n(CC)c2cc(C3=NNC(=O)CC3)ccc12	DRD3 antagonist -53
Cc1ccc2[nH]c3c(c2c1)CNCC3	DRD3 antagonist -58
O=S(=O)(c1ccc(Cl)s1)N1CCNCC1	none (no result: D1 potentiator, D1 ag, D1 antag)
CN(C)CCCN(C(=O)COc1ccccc1)c1nc2cc3c(cc2s1)OCO3	D1 ag 36
O=c1[nH]c(SCc2ccccc2Cl)nc2c1CCCC2	D3 ag 31
COc1ccc(C(=O)c2c(C)c3ccccc3n2CC(O)CNC(C)C)cc1 (stereo unspecified)	D1 ag 59.7
CCCCn1c(SCC(=O)NCCCOC)nc2c(sc3ccccc32)c1=O	none (no result: DRD3 antagonist)
Cc1ccc(S(=O)(=O)NNc2nc3ccccc3nc2C(F)(F)F)cc1	DRD3 antagonist -54.5
CCN1CCN(CCOCCOc2ccccc2-c2ccccc2)CC1	none (no result: DRD3 antagonist, D3 ag, ERG-DNA inh)
CCc1oc2ccccc2c1C(=O)CCN1CCCCC1	DRD3 antagonist -94
O=C(Nc1ccc(N2CCOCC2)cc1)c1cccc(S(=O)(=O)N2CCCC2)c1	none
O=C(N/N=C/c1ccccc1)c1cc[n+]([O-])cc1	none
CCOc1ccccc1NC(=O)c1ccc(CN2CCc3ccccc3C2)cc1	DRD3 antagonist -70.2
COc1ccc(CNC(=O)CCCn2c(=O)c3cccn3c3ccc(F)cc32)cc1OC	none (no result: DRD3 antagonist)
Cc1c(/C=N/NC(=O)c2cccs2)c2ccccc2n1Cc1ccccc1Cl	D1 antag -99.4
NC(=O)CSc1nc2c(sc(=S)n2-c2ccccc2)c(=O)[nH]1	D1 antag -38
COc1cc2oc3cc(C#Cc4ccc(N)cc4)ccc3c(=O)c2cc1OC	D3 ag 57.1 (no result: D1 potentiator, D1 ag, D1 antag)
CC(c1ccccc1)N1C(=O)C2C3C=CC(C4CC34)C2C1=O (stereo unspecified)	none
